These results are taken from paper PMC7862700, “An all-to-all approach to the identification of sequence-specific readers for epigenetic DNA modifications on cytosine”.

Experiment in all cases: DAPPL (digital affinity profiling via proximity ligation, sequencing); 10 mM Tris-HCl pH 7.5, 50 mM NaCl, 1 mM DTT, 4% glycerol, room temperature, 30 min; GST-TFs on glutathione beads, 16-mer random dsDNA library, 0.1% formaldehyde crosslink after washing; high values mean tight binding
In test [1] the target is HSF1 (Homo sapiens, UniProt Q00613 1-529). To be noted: protein: recombinant; tags: N-terminal GST; chain copies: 3; dsDNA, one strand shown. A digest of the protocol: (§1)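 Human transcription factors were made in yeast as GST fusions, captured on glutathione beads and barcoded with DNA. With a tag-only sample included, the pool was incubated with 200 nmole of a random double-stranded 16-mer DNA library in Tris/NaCl/DTT/glycerol buffer at room temperature for 30 min, then crosslinked with 0.1% formaldehyde after washing, ligated by proximity, amplified and sequenced. For binding signal, each hexamer's read frequency for a factor is divided by its frequency for the tag-only sample.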
Sequence of HSF1 (Q00613 whole entry, the tested form may be a part): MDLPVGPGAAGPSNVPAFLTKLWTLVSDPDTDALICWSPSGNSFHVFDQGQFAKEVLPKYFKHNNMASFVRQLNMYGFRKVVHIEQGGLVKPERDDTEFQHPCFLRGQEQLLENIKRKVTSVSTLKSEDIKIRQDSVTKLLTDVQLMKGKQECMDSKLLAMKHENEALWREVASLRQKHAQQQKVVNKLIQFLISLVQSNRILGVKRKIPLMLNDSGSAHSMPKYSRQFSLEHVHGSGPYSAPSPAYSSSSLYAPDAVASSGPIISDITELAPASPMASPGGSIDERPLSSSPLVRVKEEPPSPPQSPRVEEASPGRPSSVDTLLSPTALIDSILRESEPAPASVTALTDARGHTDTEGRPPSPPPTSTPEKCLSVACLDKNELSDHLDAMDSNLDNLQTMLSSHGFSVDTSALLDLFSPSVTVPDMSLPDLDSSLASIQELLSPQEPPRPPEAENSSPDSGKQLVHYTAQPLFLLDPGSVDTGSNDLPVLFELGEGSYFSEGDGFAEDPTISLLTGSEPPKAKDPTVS

In test [2] the target is T1, ELK4 (Homo sapiens, UniProt P28324-2 1-405).
T1 sequence: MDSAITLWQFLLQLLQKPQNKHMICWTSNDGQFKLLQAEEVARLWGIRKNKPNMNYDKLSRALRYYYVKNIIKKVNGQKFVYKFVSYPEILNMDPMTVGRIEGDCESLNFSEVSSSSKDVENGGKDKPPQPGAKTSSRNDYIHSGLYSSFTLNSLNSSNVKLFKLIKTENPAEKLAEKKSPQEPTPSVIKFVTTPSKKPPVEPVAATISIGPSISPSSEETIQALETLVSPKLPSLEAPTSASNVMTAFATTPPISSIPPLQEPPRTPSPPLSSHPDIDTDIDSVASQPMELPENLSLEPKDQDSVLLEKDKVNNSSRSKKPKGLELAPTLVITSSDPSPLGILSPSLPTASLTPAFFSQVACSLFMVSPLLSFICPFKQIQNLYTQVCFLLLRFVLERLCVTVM
The conditions noted are these: protein: recombinant; tags: N-terminal GST; dsDNA, one strand shown. A digest of the protocol:
as §1

The target of test [3] is T2, ETV2 (Homo sapiens, UniProt O00321 1-342).
T2 sequence: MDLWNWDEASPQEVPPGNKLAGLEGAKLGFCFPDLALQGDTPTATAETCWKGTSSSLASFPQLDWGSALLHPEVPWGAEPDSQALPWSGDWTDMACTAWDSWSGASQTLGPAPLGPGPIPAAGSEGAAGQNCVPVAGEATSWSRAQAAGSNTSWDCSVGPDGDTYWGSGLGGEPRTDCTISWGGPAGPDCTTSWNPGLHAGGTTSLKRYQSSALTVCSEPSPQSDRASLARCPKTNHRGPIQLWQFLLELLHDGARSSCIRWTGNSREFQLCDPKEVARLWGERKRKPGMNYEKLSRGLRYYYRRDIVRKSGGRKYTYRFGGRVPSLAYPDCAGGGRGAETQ
To be noted: protein: recombinant; tags: N-terminal GST; dsDNA, one strand shown. A digest of the protocol: as §1

Test [4] addresses T3, ETV7 (Homo sapiens, UniProt Q9Y603 1-341).
T3 sequence: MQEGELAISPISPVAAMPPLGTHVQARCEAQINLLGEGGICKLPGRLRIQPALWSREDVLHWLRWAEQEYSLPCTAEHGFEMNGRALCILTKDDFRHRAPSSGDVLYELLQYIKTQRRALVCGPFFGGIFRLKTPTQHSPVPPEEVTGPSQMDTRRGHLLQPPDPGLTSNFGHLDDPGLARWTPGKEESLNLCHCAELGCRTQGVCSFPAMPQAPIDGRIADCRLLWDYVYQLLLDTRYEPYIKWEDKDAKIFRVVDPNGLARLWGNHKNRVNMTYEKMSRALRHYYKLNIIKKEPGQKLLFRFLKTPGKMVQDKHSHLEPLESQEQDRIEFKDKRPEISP
The conditions noted are these: protein: recombinant; tags: N-terminal GST; dsDNA, one strand shown. A digest of the protocol:
as §1

In the case of CGAAGT, the binding signal in test [1] is 1.08 fold enrichment (6-mer frequency, TF over GST control); in test [2], 1 fold enrichment (6-mer frequency, TF over GST control); in test [3], 1.03 fold enrichment (6-mer frequency, TF over GST control); in test [4], 1.06 fold enrichment (6-mer frequency, TF over GST control).
